The panel holds about 83,000 compounds, 20% with a hit somewhere; the sample as a whole holds those more often.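 Single-dose data. Exposure time 48 hours. Values below 10 considered active.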 Values without a mark were called inactive. Active and inactive are the calls of the source.
Legend:
Experiment in all cases: NCI-60 one-dose screen, 48 h (100 = growth as untreated, 0 = no growth, -100 = all killed)
Conditions in all cases: 10 µM unless noted
DU-145 prostate = system: DU-145 prostate
K-562 leukemia = system: K-562 leukemia
MALME-3M melanoma = system: MALME-3M melanoma
MDA-MB-231 breast = system: MDA-MB-231 breast
RXF 393 renal = system: RXF 393 renal
SF-268 CNS = system: SF-268 CNS
SF-295 CNS = system: SF-295 CNS
SF-539 CNS = system: SF-539 CNS
UACC-257 melanoma = system: UACC-257 melanoma
M14 melanoma = system: M14 melanoma
HCT-15 colon = system: HCT-15 colon
HT29 colon = system: HT29 colon
SNB-75 CNS = system: SNB-75 CNS
SNB-19 CNS = system: SNB-19 CNS
U251 CNS = system: U251 CNS
PC-3 prostate = system: PC-3 prostate
SK-MEL-5 melanoma = system: SK-MEL-5 melanoma
UACC-62 melanoma = system: UACC-62 melanoma
LOX IMVI melanoma = system: LOX IMVI melanoma
SK-MEL-28 melanoma = system: SK-MEL-28 melanoma

Structure (SMILES) | growth (DU-145 prostate) | growth (K-562 leukemia) | growth (MALME-3M melanoma) | growth (MDA-MB-231 breast) | growth (RXF 393 renal) | growth (SF-268 CNS) | growth (SF-295 CNS) | growth (SF-539 CNS) | growth (UACC-257 melanoma) | growth (M14 melanoma) | growth (HCT-15 colon) | growth (HT29 colon) | growth (SNB-75 CNS) | growth (SNB-19 CNS) | growth (U251 CNS) | growth (PC-3 prostate) | growth (SK-MEL-5 melanoma) | growth (UACC-62 melanoma) | growth (LOX IMVI melanoma) | growth (SK-MEL-28 melanoma)
CC(=O)c1c(OCC#N)ccc2c(C)cc(=O)oc12 | 114% | 69% | 116% | 104% | 106% | 110% | 125% | 105% | 133% | 102% | 102% | 117% | 103% | 97.2% | 94.9% | 87.2% | 104% | 96.5% | 100% | 93%
COc1ccc(C(=O)c2cc(OC)c(OC)c(OC)c2)cc1OC(=O)CCl | 5.3% (active) | 13.3% | 71% | 34.4% | 56.6% | 37.3% | 17.3% | 1.91% (active) | 48.9% | 5.59% (active) | 17% | 21.6% | 60.8% | 31.3% | -16.9% (active) | 17% | -34% (active) | 45.2% | 19% | 60.8%
C=C1C(=O)O[C@H]2[C@H]1CC/C(C=Nc1c(N)cc(F)cc1Br)=C\CC[C@@]1(C)O[C@@H]21 | 55.2% | 20.3% | 99.5% | 65.1% | 66.3% | 83.1% | 99.7% | 86.9% | 81.9% | 66.2% | 30.6% | 36.4% | 91.2% | 76.7% | 87.3% | 58.3% | 96.9% | 90.1% | 66.2% | 80%
CC(=O)Nc1ccc2c(c1)Cc1cc(F)ccc1-2 | 96.4% | 91.4% | 104% | 101% | 117% | 80.7% | 101% | 97% | 99.7% | 110% | 105% | 92.2% | 87.4% | 103% | 95.5% | 95.5% | 102% | 90.7% | 95.8% | 117%
COc1cc(NCC(=O)Nc2cc(Nc3cccc(C(F)(F)F)c3)ncn2)c(Cl)c(OC)c1Cl | 97.4% | 85.6% | 115% | 78.2% | 114% | 98.9% | 75% | 101% | 88.2% | 93.1% | 94% | 81.7% | 83.4% | 99.9% | 92.5% | 82.2% | 95.2% | 75.5% | 93.2% | 105%
CN(C)[C@@H]1C(=O)C(C(N)=O)=C(O)[C@@]2(O)C(=O)C3=C(O)c4c(O)cc(CN5CCc6ccccc6C5)c(Cl)c4C[C@H]3C[C@@H]12 | -92.2% (active) | -73.6% (active) | -52.5% (active) | -74.4% (active) | -82.2% (active) | -74.9% (active) | -88.9% (active) | -84.6% (active) | -62% (active) | -71.2% (active) | -75.1% (active) | -84.6% (active) | -79.1% (active) | -82.2% (active) | -95.7% (active) | -85.5% (active) | -94.2% (active) | -89.5% (active) | -87.2% (active) | -86.6% (active)
N#Cc1nc(-c2ccccc2)oc1S(=O)(=O)NCC(c1ccc(Cl)cc1)N1CCCCC1 (stereo not given) | 84.4% | 8.67% (active) | 96.8% | 89.3% | 101% | 78% | 102% | 87.5% | 88.1% | 76.4% | 35.3% | 25.1% | 94% | 88.1% | 74.1% | 78.9% | 73.8% | 80.2% | 21.9% | 96.3%
CCOc1ccccc1C(=O)/C=C/c1cc2ccccc2[nH]c1=O | -37% (active) | 5.07% (active) | -39% (active) | -52.8% (active) | -69.4% (active) | -10.8% (active) | 1.85% (active) | -29.9% (active) | -9.05% (active) | -20.4% (active) | -58.9% (active) | -44.6% (active) | 21% | -72.9% (active) | -92.2% (active) | 14.9% | -78.3% (active) | -65.3% (active) | -81.8% (active) | -3.66% (active)
CCOC(=O)C1=C(C)n2nc(CC#N)c(C#N)c2NC1c1ccc(Cl)cc1 (stereo not given) | 97.2% | 115% | 87.4% | 88.8% | 100% | 87.3% | 102% | 96.8% | 114% | 91.2% | 97.1% | 111% | 86.1% | 106% | 107% | 91.3% | 98.3% | 94.4% | 94.7% | 101%
Cc1c(Cl)cccc1NC(=O)c1sc2nc3c(cc2c1N)CCCCCC3 | 9.29% (active) | 9.93% (active) | 58% | 34.2% | 12.2% | 35.7% | 24.6% | 0.159% (active) | 59.6% | 8.66% (active) | 24.1% | -10.3% (active) | -6.81% (active) | 29.1% | 15.7% | 32.9% | 28.7% | 32% | 40.8% | 58.7%
C=C1C(=O)O[C@H]2[C@H]1CC/C(C=Nc1c(N)cc(C(F)(F)F)cc1Br)=C\CC[C@@]1(C)O[C@@H]21 | 19.3% | -8.9% (active) | -8.38% (active) | -16% (active) | -63.4% (active) | 27.6% | 83.3% | 18.6% | 34% | -46.3% (active) | -55.1% (active) | -36.4% (active) | 76.1% | 33.7% | 25.7% | 6.24% (active) | 33.7% | 4.73% (active) | -74.4% (active) | -12.3% (active)
C[C@@H]1C(=O)[C@@H]2C[C@@H](O)[C@@H](O)C[C@]2(C)[C@H]2CC[C@@]3(C)C(=C12)CC[C@@H]3[C@@](C)(O)[C@H](O)CCC(C)(C)O | 99.2% | 94.9% | 103% | 107% | 116% | 98.2% | 108% | 103% | -10.5% (active) | 105% | 107% | 97.6% | 108% | 104% | 96.6% | 96.4% | 98.1% | 97.8% | 101% | 113%
Nc1c(C(=O)Nc2ccccn2)sc2nc3c(cc12)CCCCC3 | 12.2% | 7.25% (active) | 73.1% | 46.6% | 13.1% | 53.4% | 15.4% | 4.89% (active) | 72.5% | 10.8% | 24% | 7.16% (active) | 12.3% | 33.4% | 23.2% | 31.4% | 22.2% | 40.8% | 48.6% | 73.7%
COc1ccc(/C=C/C(=O)/C=C(/C=C/c2ccc(OC)c(OC)c2)OB(F)F)cc1OC | 35.1% | 17.4% | 25.4% | 21% | -10.8% (active) | 34.9% | 69.4% | 28.8% | 59.1% | 11.1% | 0.848% (active) | 3% (active) | 76.8% | 52.9% | 8.37% (active) | 31.5% | 56.6% | 52.6% | 5.12% (active) | 29.6%
O=C1C(=O)c2c(nc3ccc(C(F)(F)F)cn23)-c2ccccc21 | -96.3% (active) | -41.9% (active) | -97.3% (active) | -22.7% (active) | -94.8% (active) | -78.7% (active) | -96.5% (active) | -97.4% (active) | -97.1% (active) | -79.5% (active) | -67.4% (active) | -9.93% (active) | -97% (active) | -84.4% (active) | -96% (active) | -85% (active) | -99.2% (active) | -82.4% (active) | -65.4% (active) | -84.3% (active)

Source: PubChem BioAssay (NCI)
